# Where a name gives a salt, the structure may show the parent alone. ± gives the standard deviation.
# Test system: Danio rerio Tg(wt1b:EGFP) embryo, pronephros
# Experiment: glomerular separation, fold change vs DMSO control; higher = glomeruli further apart (abnormal)
# Conditions: 25 µM; exposure: 24-48 hpf
# Outline: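 Dechorionated Tg(wt1b:EGFP) zebrafish embryos were kept from 24 to 48 hpf at 28.5°C in HEPES-buffered E3 containing 0.003% PTU, 0.5% DMSO and 25 μM compound. The pronephroi were then imaged from the dorsal side in agarose-filled 96-well plates at 470 nm with 10 z-slices, and 16 reference points were placed by hand on maximum projections in Fiji so that a macro could calculate distances and angles. Values lying more than 2 SD from the mean of a feature were discarded. Every feature is given as a fold change against the mean of DMSO-treated embryos from the same day.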
row,Compound,glomerular separation
1,C[C@]12CC[C@H]3[C@@H](CCC4=CC(=O)CC[C@@H]43)[C@@H]1CC[C@@H]2O [Nandrolone],1.02 ± 0.42
2,CC[N+]1(C)CCCC(OC(=O)C(O)(c2ccccc2)c2ccccc2)C1 (stereo not given) [Pipenzolate bromide],0.89 ± 0.28
3,C[C@]12CC[C@@H]3c4ccc(OC(=O)N(CCCl)CCCl)cc4CC[C@H]3[C@@H]1CC[C@@H]2O [Estramustine],2.15 ± 0.79
4,CCCN1C[C@H](CSC)C[C@@H]2c3cccc4[nH]cc(c34)C[C@H]21 [Pergolide mesylate],1.26 ± 0.37
5,NCCCNCCSP(=O)(O)O [Amifostine],0.91 ± 0.29
6,CC[C@@H](C(N)=O)N1CCCC1=O [Levetiracetam],0.937 ± 0.41
7,C[C@]12CC[C@@H](O)C[C@H]1CC[C@@H]1[C@@H]2CC[C@]2(C)C(=O)CC[C@@H]12 [3-alpha-Hydroxy-5-beta-androstan-17-one],1.13 ± 0.44
8,C[C@@H]1C[C@@H]([C@H](O)CC2CC(=O)NC(=O)C2)C(=O)[C@@H](C)C1 [Cycloheximide],0.972 ± 0.45
9,CC(=O)NC1CCSC1=O (racemic) [N-Acetyl-DL-homocysteine Thiolactone],0.761 ± 0.24
10,CC(C)(C)NCC(O)c1cc(Cl)c(N)c(Cl)c1 (stereo not given) [Clenbuterol hydrochloride],1.04 ± 0.33
11,"NCC(O)c1ccc(O)cc1 (racemic) [(+,-)-Octopamine hydrochloride]",0.97 ± 0.66
12,C=C(C)[C@@H]1[C@H]2OC(=O)[C@@H]1[C@]1(O)C[C@H]3O[C@]34C(=O)O[C@H]2[C@]14C [Picrotoxinin],1.19 ± 0.57
13,C[N+]12CCC(CC1)C(OC(=O)C(O)(c1ccccc1)c1ccccc1)C2 (stereo not given) [Clidinium bromide],0.83 ± 0.32
14,COc1ccc(CN2CCNCC2)c(OC)c1OC [Trimetazidine dihydrochloride],0.91 ± 0.3
15,CN(C)C(=O)Oc1cc(OC(=O)N(C)C)cc(C(O)CNC(C)(C)C)c1 (stereo not given) [Bambuterol hydrochloride],0.925 ± 0.31
16,CC(C)C[C@H]1C(=O)N2CCC[C@H]2[C@]2(O)O[C@](NC(=O)[C@@H]3C=C4c5cccc6[nH]c(Br)c(c56)C[C@H]4N(C)C3)(C(C)C)C(=O)N12 [Bromocryptine mesylate],1.01 ± 0.34
17,C#C[C@]1(O)CC[C@H]2[C@@H]3CCC4=CC(=O)CC[C@]4(C)[C@H]3CC[C@@]21C [Ethisterone],0.918 ± 0.23
18,CC(=O)O[C@H]1C[C@H](O[C@H]2[C@@H](O)C[C@H](O[C@H]3[C@@H](O)C[C@H](O[C@H]4CC[C@@]5(C)[C@H](CC[C@@H]6[C@@H]5C[C@@H](O)[C@]5(C)[C@@H](C7=CC(=O)OC7)CC[C@]65O)C4)O[C@@H]3C)O[C@@H]2C)O[C@H](C)[C@H]1O[C@@H]1O[C@H](CO)[C@@H](O)[C@H](O)[C@H]1O [Lanatoside C],1.4 ± 0.72

row,Compound,glomerular separation
1,CN(C)C(=O)Oc1ccc[n+](C)c1 [Pyridostigmine iodide],1.26 ± 0.35
2,O=c1[nH]oc2c1CCNC2 [THIP Hydrochloride],0.923 ± 0.31
3,S=C(NC1CCCCC1)N1CCC(c2cnc[nH]2)CC1 [Thioperamide maleate],1.28 ± 0.6
4,CC[C@@H](CO)NC(=O)[C@@H]1C=C2c3cccc4[nH]cc(c34)C[C@H]2N(C)C1 [Methylergometrine maleate],1.12 ± 0.46
5,C[C@]12Cc3c[nH]nc3C[C@@H]1CC[C@@H]1[C@@H]2CC[C@@]2(C)[C@H]1CC[C@]2(C)O [Stanozolol],1.31 ± 0.44
6,COc1ccc(OC)c(C(O)C(C)N)c1 (stereo not given) [Methoxamine hydrochloride],0.886 ± 0.22
7,CC(NC(C)(C)C)C(=O)c1cccc(Cl)c1 (stereo not given) [Bupropion hydrochloride],0.797 ± 0.2
8,C(#CCN1CCCC1)CN1CCCC1 [Tremorine dihydrochloride],1.25 ± 0.52
9,NCCc1c[nH]c2ccc(O)cc12 [Serotonin hydrochloride],1.61 ± 1.2
10,COc1cccc(C2(O)CCCCC2CN(C)C)c1 (stereo not given) [Tramadol hydrochloride],0.728 ± 0.23
11,NC(=O)CN1CCCC1=O [Piracetam],0.815 ± 0.17
12,COc1cc2c(c(OC)c1OC)-c1ccc(OC)c(=O)cc1[C@@H](NC(C)=O)CC2 [Colchicine],1.2 ± 0.47
13,C[C@]12CCC(=O)C=C1C=C[C@@H]1[C@@H]2CC[C@@]2(C)[C@H]1CC[C@@]2(O)CCC(=O)O [Canrenoic acid potassium salt],1.07 ± 0.36
14,NCC1(CC(=O)O)CCCCC1 [Gabapentin],0.802 ± 0.29
15,CN1[C@@H]2CC[C@H]1C[C@@H](OC1c3ccccc3CCc3ccccc31)C2 [Deptropine citrate],0.934 ± 0.35
16,CC(Cc1ccc(O)cc1)NCC(O)c1cc(O)cc(O)c1 (stereo not given) [Fenoterol hydrobromide],1.33 ± 0.53
17,c1ccc2nc(N3CCNCC3)ccc2c1 [Quipazine dimaleate salt],1.09 ± 0.53

# From the supplement of paper PMC7366291
